In PubChem BioAssay AID1159580 (chemical genetic matrix, 2015):
Among all 5,500 compounds or so, about 2,000 (36%) were called active. Not shown: some 18% with an inconclusive outcome. Rule as the data show it: active = normalized growth mostly below about 0.91 (no sharp cut-off); inconclusive = no clear call, values can overlap the other calls; inactive = mostly above about 0.92. Some of the results follow.

Assay: chemical genetic growth profiling, strain panel (AID 1159580);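 also: tested at 20 µM; growth read once vehicle control cultures reached saturation at 30 °C; 1 = growth at the plate median or of vehicle wells; lower values mean less growth of the strain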
Settings: S. cerevisiae deletion strains, growth OD

Measured: normalized growth

COc1c(Cl)ccc(Cl)c1C(=O)O
inactive: locus YAL013W, strain DEP1, hits give low values 1.01 | locus YAL021C, strain ccr4, hits give low values 0.972 | locus YAL026C, strain drs2, hits give low values 0.988 | locus YAL030W, strain snc1, hits give low values 0.984 | locus YBL061C, strain skt5, hits give low values 0.977 | locus YBR009C, strain hhf1, hits give low values 0.988 | locus YBR021W, strain FUR4, hits give low values 1.02 | locus YBR023C, strain chs3, hits give low values 0.995 | locus YBR171W, strain sec66, hits give low values 0.977 | locus YBR229C, strain ROT2, hits give low values 0.999 | locus YBR231C, strain swc5, hits give low values 0.968 | locus YBR279W, strain paf1, hits give low values 0.982 | locus YCL011C, strain gbp2, hits give low values 0.981 | locus YCL016C, strain dcc1, hits give low values 0.986 | locus YCL029C, strain bik1, hits give low values 1.02 | locus YCL061C, strain MRC1, hits give low values 0.985 | locus YCL069W, strain vba3, hits give low values 0.984 | locus YCR088W, strain abp1, hits give low values 0.978 | locus YDL005C, strain med2, hits give low values 0.975 | locus YDL035C, strain GPR1, hits give low values 1.02 | locus YDL040C, strain nat1, hits give low values 0.977 | locus YDL074C, strain BRE1, hits give low values 1.04 | locus YDL101C, strain DUN1, hits give low values 1.01 | locus YDL134C, strain PPH21, hits give low values 1.01 | locus YDL185W, strain tfp1, hits give low values 1.02 | locus YDL192W, strain arf1, hits give low values 1.02 | locus YDR001C, strain nth1, hits give low values 0.985 | locus YDR069C, strain doa4, hits give low values 0.976 | locus YDR101C, strain arx1, hits give low values 1.01 | locus YDR137W, strain rgp1, hits give low values 1.01 | locus YDR150W, strain NUM1, hits give low values 1 | locus YDR159W, strain sac3, hits give low values 0.972 | locus YDR162C, strain NBP2, hits give low values 1.01 | locus YDR195W, strain ref2 0.919 | locus YDR297W, strain sur2, hits give low values 0.993 | locus YDR318W, strain mcm21, hits give low values 1.02 | locus YDR334W, strain swr1, hits give low values 0.979 | locus YDR335W, strain msn5, hits give low values 0.985 | locus YDR388W, hits give low values 1.01 | locus YDR392W, strain spt3, hits give low values 0.999 | locus YDR502C, strain sam2, hits give low values 1.01 | locus YEL003W, strain gim4, hits give low values 0.985 | locus YEL037C, strain rad23, hits give low values 0.985 | locus YEL061C, strain CIN8 (second series), hits give low values 0.973 | locus YEL061C, strain CIN8, hits give low values 0.997 | locus YER015W, strain faa2, hits give low values 0.981 | locus YER016W, strain bim1, hits give low values 0.985 | locus YER110C, hits give low values 1.02 | locus YER111C, strain swi4, hits give low values 0.96 | locus YER155C, strain BEM2 (second series), hits give low values 0.982 | locus YER155C, strain BEM2, hits give low values 1.01 | locus YER167W, strain BCK2, hits give low values 1.02 | locus YFR010W, strain ubp6, hits give low values 0.983 | locus YGL078C, strain dbp3, hits give low values 1.01 | locus YGL086W, strain mad1, hits give low values 1.01 | locus YGL167C, strain pmr1, hits give low values 0.984 | locus YGL173C, strain kem1, hits give low values 0.982 | locus YGL227W, strain vid30, hits give low values 0.97 | locus YGL240W, strain doc1, hits give low values 0.961 | locus YGL248W, strain PDE1, hits give low values 1.01 | locus YGL253W, strain hxk2, hits give low values 0.993 | locus YGR078C, strain PAC10, hits give low values 1.01 | locus YGR135W, strain pre9, hits give low values 1.02 | locus YGR229C, strain SMI1, hits give low values 1.04 | locus YGR252W, strain gcn5, hits give low values 1.02 | locus YHR013C, strain ard1, hits give low values 0.957 | locus YHR027C, strain rpn1, hits give low values 0.995 | locus YHR030C, strain SLT2, hits give low values 1.01 | locus YHR079C, strain IRE1 (second series), hits give low values 1.01 | locus YHR094C, strain hxt1, hits give low values 1.01 | locus YHR129C, strain ARP1, hits give low values 1.01 | locus YHR142W, strain chs7, hits give low values 0.979 | locus YHR200W, strain rpn10, hits give low values 1 | locus YIL066C, strain RNR3, hits give low values 1.04 | locus YIL073C, strain SPO22, hits give low values 1.09 | locus YIL125W, strain kgd1, hits give low values 1.01 | locus YIR030C, strain dcg1, hits give low values 1.01 | locus YJL092W, strain hpr5, hits give low values 0.987 | locus YJL095W, strain BCK1 (second series), hits give low values 0.99 | locus YJL095W, strain BCK1, hits give low values 1.02 | locus YJL115W, strain asf1, hits give low values 0.976 | locus YJL129C, strain trk1, hits give low values 0.976 | locus YJL134W, strain LCB3, hits give low values 1.01 | locus YJL154C, strain vps35, hits give low values 0.992 | locus YJL164C, strain tpk1, hits give low values 0.987 | locus YJL166W, strain qcr8, hits give low values 0.997 | locus YJL168C, strain set2, hits give low values 1.01 | locus YJL187C, strain SWE1 (second series), hits give low values 1.01 | locus YJL187C, strain SWE1, hits give low values 0.99
